Experimental data: PubChem BioAssay (NCI)
About 83,000 compounds went through this panel and 20% of them were active in at least one assay; those are over-represented in the sample as a whole.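 Negative percent growth values reflect cell death: -40 means 40% of the cells present at the start died, and -100 means all died.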 A number with no mark means an inactive call. The source made the active and inactive calls. Rule for the calls: active = growth percent below 10; inactive = the rest.

Assays:
Assay in all cases: NCI-60 one-dose screen, 48 h (100 = growth as untreated, 0 = no growth, -100 = all killed)
Conditions in all cases: 10 µM
T-47D breast = tested on: T-47D breast
BT-549 breast = tested on: BT-549 breast
MDA-MB-435 melanoma = tested on: MDA-MB-435 melanoma
SW-620 colon = tested on: SW-620 colon
MCF7 breast = tested on: MCF7 breast
HCT-116 colon = tested on: HCT-116 colon
HCC-2998 colon = tested on: HCC-2998 colon
KM12 colon = tested on: KM12 colon

| Structure (SMILES) | growth (T-47D breast) | growth (BT-549 breast) | growth (MDA-MB-435 melanoma) | growth (SW-620 colon) | growth (MCF7 breast) | growth (HCT-116 colon) | growth (HCC-2998 colon) | growth (KM12 colon) |
| --- | --- | --- | --- | --- | --- | --- | --- | --- |
| CC1=CSC2=NC(c3ccc(Cl)c(Cl)c3)=CC(c3ccc(Cl)cc3)N12 (centres undefined) | 21.3% | 7.99% (active) | 10.4% | 26.4% | 54.3% | 3.71% (active) | 100% | 56.8% |
| CC(Oc1ccc(Cl)cc1)c1ccccc1 (centres undefined) | 95.7% | 114% | 101% | 96.4% | 102% | 98.9% | 115% | 103% |
| Cc1ccc2c(c1)-c1cc(C)nn1-c1ccc(C#N)cc1O2 | 51.8% | 78.5% | 8.67% (active) | 41% | 42% | 27.6% | 90% | 56.9% |
| Cc1ccc(C(=O)O)c(N)c1C | 94.5% | 94.3% | 105% | 104% | 92.6% | 92% | 106% | 95% |
| N#CN1CC[C@H](C(=O)Nc2ncc(-c3ccccc3)s2)C1 | -44% (active) | -5.31% (active) | 0.958% (active) | 5.19% (active) | 3.54% (active) | -3.16% (active) | -11.1% (active) | -6.3% (active) |
| COc1ccc(-c2nc(SCC(=O)c3ccc(Br)cc3)[nH]c(=O)c2C#N)cc1 | 93.9% | 94.2% | 100% | 106% | 100% | 97.4% | 104% | 96.9% |
| N=C(N)c1ccc(-c2ccc(-c3ccccc3)s2)cc1F | -65.6% (active) | -96.8% (active) | -84.2% (active) | -85.4% (active) | -71.7% (active) | -91.8% (active) | -79.1% (active) | -86.1% (active) |
| O=C(Nc1ccc(CN2CCOCC2)cc1)c1ccc(-c2cc(Cl)ccc2Cl)o1 | 34.7% | 102% | -10.5% (active) | -2.26% (active) | -34.1% (active) | 22.3% | -83.5% (active) | 8.82% (active) |
| O=C(COCc1c(-c2ccccc2)no[n+]1[O-])Nc1nc(-c2ccc(Cl)cc2)cs1 | 103% | 102% | 111% | 101% | 96.3% | 104% | 104% | 101% |
| CCOC(=O)c1sc(Nc2ncccn2)nc1-c1ccccn1 | 41.8% | 89.2% | 103% | 95.6% | 7.18% (active) | 74.2% | 80.7% | 83% |
| Oc1cc(O)c(Br)cc1Br | 90.2% | 93.8% | 101% | 105% | 91.3% | 97.3% | 94.6% | 101% |
| O=C(CCCC(=O)N/N=C/c1cc(Cl)ccc1O)N/N=C\c1cc(Cl)ccc1O | 24.1% | 29.2% | 45.1% | 30.9% | 14.3% | 24.7% | 29.2% | 27.8% |
| COc1ccc(-c2cc(/C=C/C(=O)c3ccc(N)cc3)[nH]n2)cc1OC | 50.3% | 55.4% | 46.8% | 10.2% | 14.9% | 17.4% | 38.8% | 5.98% (active) |
| Nc1ccc(Sc2ccc3c4c2cccc4c(=O)n2c4ccccc4nc32)cc1 | 39.6% | 59.1% | 80.2% | 46.3% | 23.6% | 46.8% | 80.7% | 73.6% |
| O=C(Nc1cccc(C(F)(F)F)c1)C(Cl)Cl | 87.9% | 102% | 103% | 104% | 90.2% | 98.1% | 105% | 94.8% |
| N/C(=N\O)c1cn(C2OC(CO)C(O)C2O)c2ncnc(N)c12 (centres undefined) | -7.04% (active) | 14% | -73.1% (active) | -12.1% (active) | -29.9% (active) | 9.85% (active) | -23.1% (active) | -24.2% (active) |
| Cc1nc2sccn2c1-c1csc(Nc2cccc(Cl)c2C)n1 | 36.2% | 43.9% | 7.55% (active) | 49.1% | 38.1% | 46.1% | 69% | 50.8% |

| Structure (SMILES) | growth (T-47D breast) | growth (BT-549 breast) | growth (MDA-MB-435 melanoma) | growth (SW-620 colon) | growth (MCF7 breast) | growth (HCT-116 colon) | growth (HCC-2998 colon) | growth (KM12 colon) |
| --- | --- | --- | --- | --- | --- | --- | --- | --- |
| N#CCC1CCCC1 | 101% | 112% | 91.2% | 104% | 92.8% | 99.8% | 104% | 110% |
| Nc1ncncc1-c1ccc(F)cc1 | 96.7% | 111% | 102% | 114% | 110% | 108% | 109% | 110% |
| C=CCn1ccc(=O)nc1SC | 97.2% | 105% | 108% | 103% | 100% | 112% | 103% | 104% |
| C[C@]12CC[C@H]3[C@@H](CCC4=CC(=O)CC[C@@]43C)[C@@H]1CC[C@@H]2c1csc(N)n1 | 24.8% | 34.2% | 55.5% | 56.9% | 26% | 32.7% | 45.8% | 50.8% |
| CCOc1cc(Br)c(C(C)NC(=O)c2cccc(OC)c2)cc1OCC (centres undefined) | 80.8% | 87% | 6.36% (active) | 85.7% | 64.4% | 56.2% | 37.7% | 84.1% |
| CN(C)CCCN1c2ccccc2Sc2ccc(C(F)(F)F)cc21 | 5.93% (active) | 25.7% | -39.3% (active) | 9.61% (active) | -39.7% (active) | 1.99% (active) | -65.9% (active) | 0.137% (active) |
| Cn1c(=O)c2[nH]c(C(O)c3ccc(Cl)cc3)nc2n(C)c1=O (centres undefined) | 101% | 93.6% | 101% | 89.5% | 96.6% | 95% | 97.8% | 97.3% |
| CCCCNC(=O)Oc1ccc(/C(=C(\C)c2ccc(OC)cc2)c2ccc(OCCN3CCCCC3)cc2)cc1 | 32.4% | 52% | 59.8% | 40.5% | 24.2% | 29.4% | 72.8% | 45.4% |
| CC(=O)/C(=C\c1ccc(Cl)cc1)c1ccccc1 | 47.8% | 14.5% | -35.2% (active) | 25.6% | 9.45% (active) | 5.06% (active) | 3.78% (active) | 10.1% |
| Cc1ccc2nc(-c3ccc(OCC(=O)N=Nc4c(O)[nH]c5ccccc45)cc3)[nH]c2c1 | 38.4% | 109% | 64.3% | 6.51% (active) | -24.7% (active) | -20.5% (active) | 59.7% | 1.59% (active) |
| S=c1c2ncccc2c(-c2ccccn2)nn1Cc1ccccn1 | 75.5% | 79.7% | 100% | 109% | 90.7% | 62% | 91.9% | 103% |
| CCCN(CCC)CCCNC(=O)c1cc2c(-c3ccc(OC)c(OC)c3)nn(C)c2s1 | 24.5% | 13.7% | -24.5% (active) | 10.8% | 11.2% | 13.7% | 67.2% | 6.62% (active) |
| COc1ccc(-c2nc3sc(-c4ccccc4)c(-c4ccccc4)n3c2/C=C/c2ccc(F)cc2)cc1 | 77.6% | 112% | 97.1% | 95.5% | 73.8% | 77.3% | 92.8% | 90.7% |
| COc1cc(CSc2nc3ccc(Cl)cc3c(=O)n2Cc2ccccc2)cc(OC)c1OC | 33.9% | 21.7% | 1.84% (active) | 28.7% | 14.3% | 20.8% | 50.1% | 23.7% |
| O=C(N/N=c1/ccoc2cccnc12)N1CCN(c2ncccn2)CC1 | 9.29% (active) | 47.9% | 34.9% | 33.1% | 11.2% | 16% | 26.1% | 24.7% |
| COc1ccc(C2CC(c3ccc(-c4ccccc4)cc3)=NN2c2ccc(S(N)(=O)=O)cc2)cc1 (centres undefined) | 52.5% | 98.5% | 76% | 81.1% | 58.6% | 56.7% | 58.2% | 37.5% |
